In the supplement of paper PMC10849652:
About 8,800 targets were measured; listed, in parts, are those with a hit and a random draw of the rest. About 0.5% of all pairs of compound and target were hits. Values without a mark were called inactive.

Columns and labels:
Assay in all cases: log2 fold change, soluble protein after heating vs DMSO (PISA); higher = thermal stabilisation; K562 lysate, 10 uM; active = over 0.2 and 3.5 SD of the protein, either way, in both replicates (recomputed)
[1] = compound: NCC(=O)Nc1ccc(-n2nc(C(F)(F)F)cc2-c2ccc3c(ccc4ccccc43)c2)cc1
Outline: (§1)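 K562 pellets were dounce-homogenised in PBS pH 7.4 containing 1 mM MgCl2, and the crude extract, at 1 mg/mL protein, was exposed to 10 μM compound for 30 min. Aliquots were heated for 3 min across 48°C-58°C, pooled, brought to 0.5% NP-40 at 4°C and spun at 21,000xg for 90 min, with the supernatant taken as soluble protein. TMTpro 16plex LC-MS/MS with equalised channel sums quantified that protein. Values are log-two fold changes in thermal stability relative to solvent controls, taken from duplicates.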

vorinostat = compound: O=C(CCCCCCC(=O)Nc1ccccc1)NO [vorinostat]
Outline: as §1

silmitasertib = compound: O=C(O)c1ccc2c(c1)nc(Nc1cccc(Cl)c1)c1ccncc12 [silmitasertib]
Outline: as §1

[2] = compound: O=C1NC(=O)C(c2cnc3ccccn23)=C1c1cn2c3c(cc(F)cc13)CN(C(=O)N1CCCCC1)CC2
Outline: as §1

entospletinib = compound: c1cn2cc(-c3ccc4cn[nH]c4c3)nc(Nc3ccc(N4CCOCC4)cc3)c2n1 [entospletinib]
Outline: as §1

Sequence of UniProt P22059 (P22059 whole entry, looked up): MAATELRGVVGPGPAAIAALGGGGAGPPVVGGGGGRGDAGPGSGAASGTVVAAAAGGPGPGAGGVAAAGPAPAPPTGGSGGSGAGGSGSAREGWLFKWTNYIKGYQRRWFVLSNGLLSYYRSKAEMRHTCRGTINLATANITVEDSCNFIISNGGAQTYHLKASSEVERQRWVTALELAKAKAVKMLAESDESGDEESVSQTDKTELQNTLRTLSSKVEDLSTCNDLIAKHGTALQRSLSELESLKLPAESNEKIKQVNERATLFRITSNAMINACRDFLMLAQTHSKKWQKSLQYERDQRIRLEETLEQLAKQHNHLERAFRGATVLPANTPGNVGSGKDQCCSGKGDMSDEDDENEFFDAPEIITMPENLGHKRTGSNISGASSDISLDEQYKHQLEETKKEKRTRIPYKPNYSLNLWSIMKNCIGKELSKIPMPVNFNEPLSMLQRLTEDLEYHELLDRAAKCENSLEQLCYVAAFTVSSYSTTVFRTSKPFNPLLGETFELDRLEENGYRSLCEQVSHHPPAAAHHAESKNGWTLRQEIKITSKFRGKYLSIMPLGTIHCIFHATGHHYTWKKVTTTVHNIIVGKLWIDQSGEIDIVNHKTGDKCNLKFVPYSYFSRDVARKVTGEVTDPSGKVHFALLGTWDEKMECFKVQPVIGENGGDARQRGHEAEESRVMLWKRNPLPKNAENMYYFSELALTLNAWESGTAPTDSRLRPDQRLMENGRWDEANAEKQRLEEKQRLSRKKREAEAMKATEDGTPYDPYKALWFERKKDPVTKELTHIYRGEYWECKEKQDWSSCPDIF
Sequence of UniProt Q6GQQ9 (Q6GQQ9 whole entry, looked up): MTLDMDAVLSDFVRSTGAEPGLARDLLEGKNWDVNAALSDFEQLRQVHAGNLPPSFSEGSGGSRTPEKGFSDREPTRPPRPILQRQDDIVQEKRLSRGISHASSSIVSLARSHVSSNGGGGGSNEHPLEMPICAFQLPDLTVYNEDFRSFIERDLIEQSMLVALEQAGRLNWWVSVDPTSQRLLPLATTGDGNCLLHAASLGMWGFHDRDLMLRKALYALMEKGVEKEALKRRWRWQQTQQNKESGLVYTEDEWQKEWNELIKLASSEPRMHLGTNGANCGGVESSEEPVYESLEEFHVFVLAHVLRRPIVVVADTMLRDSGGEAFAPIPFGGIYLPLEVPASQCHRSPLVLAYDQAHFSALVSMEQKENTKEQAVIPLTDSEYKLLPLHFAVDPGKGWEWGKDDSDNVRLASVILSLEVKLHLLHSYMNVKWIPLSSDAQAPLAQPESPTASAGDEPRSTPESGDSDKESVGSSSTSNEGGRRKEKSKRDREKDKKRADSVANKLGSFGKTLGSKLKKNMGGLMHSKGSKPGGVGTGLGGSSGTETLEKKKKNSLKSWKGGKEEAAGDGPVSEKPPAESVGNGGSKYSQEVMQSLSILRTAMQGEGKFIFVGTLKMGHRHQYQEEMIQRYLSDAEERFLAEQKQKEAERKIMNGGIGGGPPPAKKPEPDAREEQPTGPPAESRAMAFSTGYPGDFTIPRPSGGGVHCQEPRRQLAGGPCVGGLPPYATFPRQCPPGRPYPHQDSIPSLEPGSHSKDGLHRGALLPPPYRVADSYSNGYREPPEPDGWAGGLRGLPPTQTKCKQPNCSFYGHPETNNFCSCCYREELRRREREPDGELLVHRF
Sequence of UniProt P15559 (P15559 whole entry, looked up): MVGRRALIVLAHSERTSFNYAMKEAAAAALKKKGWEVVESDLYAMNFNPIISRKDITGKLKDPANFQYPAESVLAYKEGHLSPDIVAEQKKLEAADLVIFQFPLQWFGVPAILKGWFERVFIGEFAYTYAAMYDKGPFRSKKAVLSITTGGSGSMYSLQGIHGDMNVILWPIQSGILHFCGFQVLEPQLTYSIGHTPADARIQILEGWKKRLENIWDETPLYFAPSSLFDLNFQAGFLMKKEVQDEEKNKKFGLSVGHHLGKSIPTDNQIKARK
Sequence of UniProt Q5JRK9 (Q5JRK9 whole entry, looked up): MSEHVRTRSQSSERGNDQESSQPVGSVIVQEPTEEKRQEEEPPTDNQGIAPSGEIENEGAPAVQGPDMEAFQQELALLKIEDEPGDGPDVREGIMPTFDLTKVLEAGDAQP
Sequence of UniProt Q9NZJ9 (Q9NZJ9 whole entry, looked up): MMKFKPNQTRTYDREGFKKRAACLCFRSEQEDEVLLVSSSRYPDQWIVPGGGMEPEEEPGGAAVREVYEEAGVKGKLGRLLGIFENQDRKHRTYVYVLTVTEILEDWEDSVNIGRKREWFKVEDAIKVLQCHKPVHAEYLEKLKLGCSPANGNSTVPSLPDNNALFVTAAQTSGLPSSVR
Sequence of UniProt O00159 (O00159 whole entry, looked up): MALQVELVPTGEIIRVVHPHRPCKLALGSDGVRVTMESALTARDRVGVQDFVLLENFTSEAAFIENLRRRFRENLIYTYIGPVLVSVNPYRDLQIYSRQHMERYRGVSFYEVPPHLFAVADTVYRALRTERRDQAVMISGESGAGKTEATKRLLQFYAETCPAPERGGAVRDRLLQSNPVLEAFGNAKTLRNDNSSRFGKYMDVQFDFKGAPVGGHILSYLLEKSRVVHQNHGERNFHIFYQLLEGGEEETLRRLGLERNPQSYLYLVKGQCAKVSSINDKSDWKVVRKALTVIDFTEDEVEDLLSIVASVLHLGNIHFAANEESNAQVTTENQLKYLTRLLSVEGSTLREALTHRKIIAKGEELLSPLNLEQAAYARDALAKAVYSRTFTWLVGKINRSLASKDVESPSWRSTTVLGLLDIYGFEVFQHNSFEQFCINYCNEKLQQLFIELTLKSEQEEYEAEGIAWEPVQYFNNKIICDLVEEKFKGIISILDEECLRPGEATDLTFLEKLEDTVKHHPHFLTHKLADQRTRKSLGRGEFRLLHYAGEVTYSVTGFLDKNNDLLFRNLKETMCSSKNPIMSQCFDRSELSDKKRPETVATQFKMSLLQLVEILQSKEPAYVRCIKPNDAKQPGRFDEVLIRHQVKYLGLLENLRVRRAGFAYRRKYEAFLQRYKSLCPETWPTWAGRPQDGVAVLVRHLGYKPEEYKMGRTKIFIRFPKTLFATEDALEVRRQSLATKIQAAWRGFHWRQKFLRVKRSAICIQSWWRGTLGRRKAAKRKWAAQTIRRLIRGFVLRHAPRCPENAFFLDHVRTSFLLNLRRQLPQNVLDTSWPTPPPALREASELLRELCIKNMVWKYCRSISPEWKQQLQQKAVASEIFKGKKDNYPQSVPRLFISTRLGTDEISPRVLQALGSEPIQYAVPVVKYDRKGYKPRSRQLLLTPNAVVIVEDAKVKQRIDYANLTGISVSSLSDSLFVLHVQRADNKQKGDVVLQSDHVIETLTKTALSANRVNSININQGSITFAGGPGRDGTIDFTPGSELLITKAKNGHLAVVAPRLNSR
Sequence of UniProt Q9BZD4 (Q9BZD4 whole entry, looked up): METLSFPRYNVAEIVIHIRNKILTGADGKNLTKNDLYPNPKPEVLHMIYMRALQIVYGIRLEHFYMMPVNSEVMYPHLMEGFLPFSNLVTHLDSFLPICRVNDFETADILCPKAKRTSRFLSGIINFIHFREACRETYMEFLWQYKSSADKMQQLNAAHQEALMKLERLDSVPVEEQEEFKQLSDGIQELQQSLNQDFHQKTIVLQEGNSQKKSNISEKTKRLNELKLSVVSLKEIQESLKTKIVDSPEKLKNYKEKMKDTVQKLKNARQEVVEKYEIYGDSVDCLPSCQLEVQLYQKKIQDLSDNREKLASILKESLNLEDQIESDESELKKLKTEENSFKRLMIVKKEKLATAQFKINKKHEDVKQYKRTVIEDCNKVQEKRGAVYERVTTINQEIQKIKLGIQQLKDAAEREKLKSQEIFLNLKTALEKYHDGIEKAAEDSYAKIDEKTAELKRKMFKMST
Sequence of UniProt P49757 (P49757 whole entry, looked up): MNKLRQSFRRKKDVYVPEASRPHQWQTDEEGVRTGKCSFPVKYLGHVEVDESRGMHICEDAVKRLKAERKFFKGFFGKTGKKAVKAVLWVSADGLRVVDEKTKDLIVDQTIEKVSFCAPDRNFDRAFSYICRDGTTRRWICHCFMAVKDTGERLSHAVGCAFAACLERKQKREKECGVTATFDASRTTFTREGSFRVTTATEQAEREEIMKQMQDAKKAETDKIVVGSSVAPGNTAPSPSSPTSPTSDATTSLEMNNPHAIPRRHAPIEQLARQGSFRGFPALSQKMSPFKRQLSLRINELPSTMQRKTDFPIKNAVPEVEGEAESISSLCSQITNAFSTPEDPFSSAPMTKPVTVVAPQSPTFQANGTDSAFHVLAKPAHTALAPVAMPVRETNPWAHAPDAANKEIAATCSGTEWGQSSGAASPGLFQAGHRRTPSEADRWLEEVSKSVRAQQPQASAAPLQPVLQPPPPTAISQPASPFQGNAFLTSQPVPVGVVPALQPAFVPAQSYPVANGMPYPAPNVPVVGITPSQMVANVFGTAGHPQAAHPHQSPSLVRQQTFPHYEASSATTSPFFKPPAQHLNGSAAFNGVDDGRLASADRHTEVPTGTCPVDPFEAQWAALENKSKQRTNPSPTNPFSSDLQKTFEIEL
Sequence of UniProt O00221 (O00221 whole entry, looked up): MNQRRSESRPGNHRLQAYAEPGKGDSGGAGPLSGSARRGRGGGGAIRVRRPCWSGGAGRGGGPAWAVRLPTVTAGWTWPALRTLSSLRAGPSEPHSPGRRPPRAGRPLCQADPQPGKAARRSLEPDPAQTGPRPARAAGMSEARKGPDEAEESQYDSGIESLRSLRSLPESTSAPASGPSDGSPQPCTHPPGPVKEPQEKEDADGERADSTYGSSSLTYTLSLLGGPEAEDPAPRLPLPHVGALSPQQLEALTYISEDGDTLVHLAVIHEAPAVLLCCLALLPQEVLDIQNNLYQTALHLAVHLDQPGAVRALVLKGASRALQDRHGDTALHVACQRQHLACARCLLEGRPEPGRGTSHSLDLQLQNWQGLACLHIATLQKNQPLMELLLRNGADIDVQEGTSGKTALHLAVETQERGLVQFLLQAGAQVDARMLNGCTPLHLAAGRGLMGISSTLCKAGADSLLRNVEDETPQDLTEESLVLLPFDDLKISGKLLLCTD
Sequence of UniProt Q15843 (Q15843 whole entry, looked up): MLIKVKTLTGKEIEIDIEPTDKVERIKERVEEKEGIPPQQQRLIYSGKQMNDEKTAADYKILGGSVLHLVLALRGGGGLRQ

Row | Target | log2 fold change [1] | log2 fold change (vorinostat) | log2 fold change (silmitasertib) | log2 fold change [2] | log2 fold change (entospletinib)
1 | NACC1 (UniProt Q96RE7) | -0.014 | -0.231 (active) | 0.024 | -0.004 | -0.036
2 | MSH6 (UniProt P52701) | 0.008 | -0.287 (active) | 0.063 | 0.016 | -0.012
3 | NEBL (UniProt O76041) | 0.056 | 0.207 | 0.052 | -0.026 | -0.018
4 | OTUD7B (UniProt Q6GQQ9) | 0.044 | 0.331 (active) | -0.038 | 0.194 | -0.04
5 | NQO1 (UniProt P15559) | 0.008 | -0.132 | 0.038 | 0.023 | -0.027
6 | MSI2 (UniProt Q96DH6) | 0.053 | -0.046 | -0.021 | -0.052 | 0.033
7 | MTMR6 (UniProt Q9Y217) | -0.018 | -0.276 (active) | 0.027 | -0.027 | 0.003
8 | NMRAL1 (UniProt Q9HBL8) | -0.023 | -0.009 | 0.047 | -0.04 | 0.012
9 | OSBP (UniProt P22059) | 0.041 | 0.108 | -0.121 | -0.015 | -0.1
10 | OTC (UniProt P00480) | 0.097 | 0.087 | -0.029 | -0.157 | -0.028
11 | NPTN (UniProt Q9Y639) | 0.067 | 0.078 | -0.031 | 0.04 | 0.096
12 | NFATC2 (UniProt Q13469) | 0.02 | -0.411 (active) | 0.021 | 0.044 | -0.062
13 | NFKBIE (UniProt O00221) | -0.08 | 0.005 | 0.114 | -0.017 | -0.036
14 | NCAPD3 (UniProt P42695) | -0.005 | -0.562 (active) | 0.034 | -0.022 | -0.007
15 | NIT2 (UniProt Q9NQR4) | -0.001 | 0.346 (active) | -0.001 | -0.007 | 0.004
16 | ORC3 isoform 2 (UniProt Q9UBD5) | -0.012 | -0.409 (active) | 0.023 | 0.052 | 0.013
17 | NUDT4 isoform 2 (UniProt Q9NZJ9) | 0.057 | -0.336 (active) | -0.034 | 0.018 | -0.023
18 | NUF2 (UniProt Q9BZD4) | 0.005 | -0.242 (active) | 0.017 | 0.008 | 0.016
19 | NAA35 (UniProt Q5VZE5) | -0.04 | -0.308 (active) | 0.017 | 0.004 | 0.028
20 | NUMB (UniProt P49757) | 0 | -0.315 (active) | -0.014 | -0.066 | 0
21 | PAGE2B (UniProt Q5JRK9) | 0.057 | 0.474 (active) | -0.001 | 0.02 | 0.017
22 | NIFK (UniProt Q9BYG3) | 0.063 | 0.063 | -0.001 | 0.047 | 0.044
23 | NR2C2 isoform 2 (UniProt P49116) | -0.024 | -0.233 | 0.041 | 0.008 | 0.028
24 | NEDD8 (UniProt Q15843) | -0.033 | 0.195 | -0.12 | 0.038 | -0.082
25 | MYO1C (UniProt O00159) | -0.017 | -0.171 | 0.015 | 0.11 | 0.033
